Source: PubChem BioAssay (EPA / NIEHS)
Several values for one entry are separate records, joined by “and”; a condition that tells them apart may be missing. Identical values can stand only once. Inconclusive results are not listed. Activity calls are given as the source filed them. How the source made its calls: active means hit-call score of the fitted dose curve at least 0.9, where 1 is the maximum; inconclusive means response in the unintended direction; inactive means score below 0.9. Where a SMILES comes first, the peptide text is derived from it. Bridges are numbered along the chain shown (N, C = ends). [ ]: non-standard residue; d: D form. The star is where a group is joined. Ileψ(thiazoline)Cys = CC[C@H](C)[C@H](N)C1=N[C@H](C(=O)*)CS1; dOrn = NCCC[C@@H](N)C(=O)O

Legend:
[1] = TOX21_p53_BLA_p2_viability: Viability Assessment in the Tox21 HCT-116 p53 Agonism Beta-lactamase Assay, Phase 2 (AID 2283591);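 further: actives lower the ATP signal meaning cytotoxicity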
Summary of the method: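 Cytotoxicity readout: CellTiter-Glo ATP luminescence, 30 min at room temperature, after the beta-lactamase read. Cells were HCT116 exposed 16 h at 37C to compounds pin-transferred at 217-fold dilution from DMSO stocks.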

[2] = molecular target: Cellular tumor antigen p53 (Homo sapiens) (UniProt P04637); assay: TOX21_p53_BLA_p2_ratio: Tox21 HCT-116 p53 Agonism Beta-lactamase Assay, Ratio, Phase 2 (AID 2283592)
Cellular tumor antigen p53 (Homo sapiens), sequence (P04637 whole entry, looked up): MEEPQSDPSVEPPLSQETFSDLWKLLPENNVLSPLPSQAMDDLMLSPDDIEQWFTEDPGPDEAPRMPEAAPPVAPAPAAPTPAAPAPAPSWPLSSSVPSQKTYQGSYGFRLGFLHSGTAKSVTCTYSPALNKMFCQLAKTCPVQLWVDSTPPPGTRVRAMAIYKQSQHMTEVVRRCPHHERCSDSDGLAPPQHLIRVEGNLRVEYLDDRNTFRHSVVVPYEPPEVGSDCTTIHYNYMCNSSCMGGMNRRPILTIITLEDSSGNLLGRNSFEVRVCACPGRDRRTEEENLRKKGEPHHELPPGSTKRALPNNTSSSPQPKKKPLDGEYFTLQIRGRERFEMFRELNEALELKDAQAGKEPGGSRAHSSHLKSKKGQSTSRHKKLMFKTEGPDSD
Summary of the method: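 First, HCT116 reporter cells settle for 5 h at 37C. Next, DMSO compound solutions are pinned in (217-fold dilution) and left 16 h. Finally, CCF4-AM substrate is loaded 2 h at room temperature and the 460/530 nm ratio read.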

[3] = TOX21_p53_BLA_p3_viability: Viability Assessment in the Tox21 HCT-116 p53 Agonism Beta-lactamase Assay, Phase 3 (AID 2283593);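 further: cells exposed to compound for 16 h before reading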
Summary of the method: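 Cellular ATP was quantified by CellTiter-Glo luminescence, read after 30 min at room temperature. Beforehand, HCT116 cells (4000/well) received compound 5 h post-seeding, 217-fold diluted from DMSO, then incubated 16 h at 37C.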

[4] = molecular target: Cellular tumor antigen p53 (Homo sapiens) (UniProt P04637); assay: TOX21_p53_BLA_p3_ratio: Tox21 HCT-116 p53 Agonism Beta-lactamase Assay, Ratio, Phase 3 (AID 2283596)
Summary of the method: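 Cells were seeded at 4000/well, rested 5 h at 37C, then dosed with DMSO compound solutions (217-fold dilution) for 16 h. CCF4-AM substrate was loaded for 2 h at room temperature, and the 460/530 nm emission ratio was fitted for gain of signal versus DMSO.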

[5] = TOX21_p53_BLA_p4_viability: Viability Assessment in the Tox21 HCT-116 p53 Agonism Beta-lactamase Assay, Phase 4 (AID 2283597);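 further: hits lower the luminescence signal meaning cytotoxicity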
Summary of the method: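 4000 HCT116 cells per well; 5 h attachment; compounds from DMSO, 217-fold dilution; 16 h at 37C. Then CCF4-AM, 2 h RT, followed by CellTiter-Glo, 30 min RT, luminescence. Decrease = cytotoxicity.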

[6] = molecular target: Cellular tumor antigen p53 (Homo sapiens) (UniProt P04637); assay: TOX21_p53_BLA_p5_ratio: Tox21 HCT-116 p53 Agonism Beta-lactamase Assay, Ratio, Phase 5 (AID 2283599)
Summary of the method: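 Beta-lactamase reporter ratio (blue 460 nm over green 530 nm, 405 nm excitation) after 2 h CCF4-AM loading, in HCT-116 cells exposed 16 h at 37 C to compounds pinned at 217-fold dilution. Increases relative to DMSO baseline scored.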

[7] = TOX21_p53_BLA_p5_viability: Viability Assessment in the Tox21 HCT-116 p53 Agonism Beta-lactamase Assay, Phase 5 (AID 2283600)
Summary of the method: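 Decreased CellTiter-Glo luminescence denotes lost viability. Exposure: 16 h at 37C, 5% CO2, with compounds from DMSO stocks diluted 217-fold in wells of 4000 cells.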

[8] = molecular target: Cellular tumor antigen p53 (Homo sapiens) (UniProt P04637); assay: TOX21_p53_BLA_p4_ratio: Tox21 HCT-116 p53 Agonism Beta-lactamase Assay, Ratio, Phase 4 (AID 2283601)
Summary of the method: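 Signal is the blue/green (460nm/530nm) ratio of cleaved versus uncleaved CCF4-AM substrate, read after 2 h substrate loading. Cells were HCT116 carrying the p53-responsive beta-lactamase reporter, dosed 16 h at 37C, 5% CO2; CellTiter-Glo measured in parallel.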

Measured: AC50

CNc1ccc(O)cc1
active: [3] 82 µM | [7] 78 µM
inactive: [1] | [2] | [4] | [5] | [6] | [8]

O=C(c1cc2ccccc2o1)N1CCN(Cc2ccccc2)CC1
inactive: [1] | [2] | [3] | [4] | [5] | [6] | [7] | [8]

CC(=O)[C@@]1(O)CC[C@H]2[C@@H]3C=C(Cl)C4=CC(=O)CC[C@]4(C)[C@H]3CC[C@@]21C
inactive: [1] | [3] | [4] | [7]
active: [2] 37 µM | [5] 23 µM | [6] 37.9 µM | [8] 37.8 µM

CCCC1([C@H](O)C/C=C/[C@H]2[C@H](O)CC(=O)[C@@H]2CCCCCCC(=O)OC)CCC1
inactive: [1] | [2] | [3] | [4] | [6] | [7] | [8]
active: [5] 36.3 µM

Cc1ccc(S(=O)(=O)NC(=O)NN2CC3CCCC3C2)cc1 (stereo unspecified)
inactive: [1] | [2] | [3] | [4] | [5] | [6] | [7] | [8]

CC1(C)S[C@@H]2[C@H](NC(=O)Cc3ccccc3)C(=O)N2[C@H]1C(=O)O (tested in a mixture with another compound)
inactive: [1] | [2] | [3] | [4] | [5] | [6] | [7] | [8]

CCC(C)[C@H]1O[C@]2(C=C[C@@H]1C)C[C@@H]1C[C@@H](C/C=C(\C)[C@@H](O[C@H]3C[C@H](OC)[C@@H](O[C@H]4C[C@H](OC)[C@H](NC(C)=O)[C@H](C)O4)[C@H](C)O3)[C@@H](C)/C=C/C=C3\CO[C@@H]4[C@H](O)C(C)=C[C@@H](C(=O)O1)[C@]34O)O2 (stereo partly specified)
active: [1] 13 µM | [2] 15 µM | [3] 23 µM | [4] 34.5 µM | [5] 9.38 µM | [6] 22.3 µM | [7] 15.8 µM | [8] 12 µM

CN=C(N)NCCC[C@H](N)C(=O)O
inactive: [1] | [2] | [3] | [4] | [5] | [6] | [7] | [8]

O=C(O)c1cc(N=Nc2ccc([N+](=O)[O-])cc2)ccc1O
active: [1] 84.1 µM | [3] 45.4 µM | [5] 29.6 µM
inactive: [2] | [4] | [6] | [7] | [8]

CCC(CC)(CC(=O)Nc1cccc(/C=C/c2nc(C3CCC3)cs2)c1)C(=O)O
inactive: [1] | [2] | [3] | [4] | [5] | [6] | [7] | [8]

CCCCCCCCCCCCCC[n+]1ccc(C)cc1
active: [2] 20.1 µM | [4] 27.5 µM
inactive: [1] | [3] | [5] | [6] | [7] | [8]

CCCCC(=O)OCC(=O)[C@]1(O)Cc2c(O)c3c(c(O)c2[C@@H](O[C@H]2C[C@H](NC(=O)C(F)(F)F)[C@H](O)[C@H](C)O2)C1)C(=O)c1c(OC)cccc1C3=O
active: [2] 7.68 µM | [4] 8.58 µM | [6] 7.73 µM | [8] 5.24 µM
inactive: [1] | [3] | [5] | [7]

CON=C(C(=O)N[C@@H]1C(=O)N2C(C(=O)O)=C(COC(N)=O)CS[C@H]12)c1ccco1
inactive: [1] | [2] | [3] | [4] | [5] | [6] | [7] | [8]

CCCCCCCC/C=C\CCCCCCCCOCCO
active: [1] 72.5 µM | [2] 96.6 µM | [3] 29.2 µM | [4] 80.3 µM | [5] 72.6 µM | [6] 56.2 µM | [7] 21.1 µM | [8] 105 µM

N#CC(c1ccc(Cl)cc1)c1c(Cl)cc(-n2ncc(=O)[nH]c2=O)cc1Cl (stereo unspecified)
active: [2] 19.6 µM | [3] 32.2 µM | [4] 20.3 µM | [5] 31.4 µM | [6] 22.1 µM | [8] 22.1 µM
inactive: [1] | [7]

CCOc1ccc2nc3cc(N)ccc3c(N)c2c1
inactive: [1] | [3] | [5] | [7]
active: [2] 30.3 µM | [4] 36.4 µM | [6] 43.5 µM | [8] 32.4 µM

CC[C@@]1(O)C(=O)OCc2c1cc1n(c2=O)Cc2cc3c([N+](=O)[O-])cccc3nc2-1
active: [2] 0.124 µM | [3] 0.685 µM | [4] 0.172 µM | [5] 0.654 µM | [6] 0.166 µM | [8] 0.166 µM
inactive: [1] | [7]

CNCC[C@H](Oc1cccc2ccccc12)c1cccs1
inactive: [3] | [4] | [6] | [7]
active: [1] 35.4 µM | [2] 43.5 µM | [5] 35.4 µM | [8] 43.7 µM

Cc1cnc(C(=O)O)c[n+]1[O-]
inactive: [1] | [2] | [3] | [4] | [5] | [6] | [7] | [8]

CCOc1ccc([N+](=O)[O-])cc1
active: [3] 70.9 µM | [4] 80.9 µM | [5] 46.7 µM | [6] 84.9 µM | [7] 61.1 µM | [8] 81.5 µM
inactive: [1] | [2]

Nc1c2c(nc3c1CCC3)CCCC2
inactive: [1] | [2] | [3] | [4] | [5] | [6] | [7] | [8]

CC1=C[C@H](O)CC(C)(C)[C@H]1/C=C/C(C)=C/C=C/C(C)=C/C=C/C=C(C)/C=C/C=C(C)/C=C/C1=C(C)C[C@@H](O)CC1(C)C
inactive: [1] | [2] | [3]
active: [4] 39.9 µM | [5] 35.3 µM | [6] 38.4 µM | [7] 43 µM | [8] 34.8 µM

COc1cc(C=C2CCCC(=Cc3ccc(O)c(OC)c3)C2=O)ccc1O
inactive: [2] | [4] | [8]
active: [1] 15.2 µM | [3] 15.5 µM | [5] 27.8 µM | [6] 11.5 µM | [7] 17 µM

O=C(O)c1ccc(-n2nc(-c3ccccc3O)nc2-c2ccccc2O)cc1
inactive: [1] | [2] | [3] | [4] | [5] | [6] | [7] | [8]

CO[C@H]1C[C@H](O[C@@H]2/C(C)=C/C[C@@H]3C[C@@H](C[C@]4(CC[C@H](C)[C@@H](C5CCCCC5)O4)O3)OC(=O)[C@@H]3C=C(C)/C(=N/O)[C@H]4OC/C(=C\C=C\[C@@H]2C)[C@]43O)O[C@@H](C)[C@@H]1O
inactive: [1] | [2] | [3] | [4] | [6] | [7] | [8]
active: [5] 40.7 µM

CC(=O)OC(OC(C)=O)c1ccc([N+](=O)[O-])o1
active: [1] 74.3 µM | [3] 74.1 µM | [5] 74.8 µM | [7] 88 µM
inactive: [2] | [4] | [6] | [8]

O=C(O)c1cc(=O)[nH]c(=O)[nH]1
inactive: [1] | [2] | [3] | [4] | [5] | [6] | [7] | [8]

O=C(Nc1ccc(Cl)cc1)Nc1ccc(Cl)c(C(F)(F)F)c1
inactive: [3]
active: [1] 32.8 µM | [2] 5.23 µM | [4] 11.2 µM | [5] 33.1 µM | [6] 19.5 µM | [7] 39.6 µM | [8] 6.95 µM

CC1CC(OC(=O)C(O)c2ccccc2)CC(C)(C)C1 (stereo unspecified)
inactive: [1] | [2] | [3] | [4] | [5] | [6] | [7] | [8]

C=CCN1C(=O)C(CC(C)C)NC1=S (stereo unspecified)
inactive: [1] | [2] | [3] | [4] | [5] | [6] | [7] | [8]

CN1CCN(CCCN2c3ccccc3Sc3ccc(Cl)cc32)CC1
active: [1] 33.8 µM | [2] 43.7 µM | [3] 34.7 µM | [5] 38.3 µM | [6] 43.3 µM | [7] 34.4 µM | [8] 43.7 µM
inactive: [4]

Nc1nc(F)nc2c1ncn2[C@@H]1O[C@H](CO)[C@@H](O)[C@@H]1O
active: [2] 21.1 µM and 20 µM | [4] 13.2 µM and 20.6 µM | [6] 22.5 µM and 25.2 µM | [8] 22.5 µM and 24 µM
inactive: [1] | [3] | [5] | [7]

Nc1ccc(C(=O)Nc2ccccc2N)cc1
inactive: [1] | [3] | [6] | [7] | [8]
active: [2] 12.6 µM | [4] 21.1 µM | [5] 20.9 µM

Oc1ccc(Sc2ccc(O)cc2)cc1
active: [2] 69.4 µM | [4] 69.8 µM | [6] 70.4 µM
inactive: [1] | [3] | [5] | [7] | [8]

CC[C@H](C)[C@H](N)C1=N[C@H](C(=O)N[C@@H](CC(C)C)C(=O)N[C@H](CCC(=O)O)C(=O)N[C@H](C(=O)N[C@H]2CCCCNC(=O)[C@H](CC(N)=O)NC(=O)[C@@H](CC(=O)O)NC(=O)[C@H](Cc3cnc[nH]3)NC(=O)[C@@H](Cc3ccccc3)NC(=O)[C@H]([C@@H](C)CC)NC(=O)[C@@H](CCCN)NC2=O)[C@@H](C)CC)CS1 ({Ileψ(thiazoline)Cys}-L[dE]IK[dOrn]I[dF]H[dD]N; lactam 4-C)
inactive: [1] | [2] | [3] | [4] | [5] | [6] | [7] | [8]

CCCCCCCCCCn1cc[n+](CCCCCCCCCC)c1C
active: [1] 44.2 µM | [2] 18.7 µM | [3] 46.1 µM | [4] 20.1 µM | [5] 57.5 µM | [6] 74.1 µM | [7] 75.2 µM | [8] 73.6 µM

CCCCCCCCCCOCC(O)CN (stereo unspecified)
inactive: [2] | [3] | [4] | [6] | [7]
active: [1] 36.8 µM | [5] 36.8 µM | [8] 42.9 µM
